For 16 molecules, Potency results are on record in PubChem BioAssay (NCATS).

Records with an inconclusive call do not appear. Active and inactive are the calls of the source. The call rests on the fitted dose curve; in most records, active means well fitted curve in the direction sought with a large enough effect; inconclusive means small, poorly fitted or top-dose-only effect, or another doubt; inactive means no such curve, though single readings can be large; an effect the other way counts as inactive or inconclusive.

Experiment [1] can be described thus: qHTS of pediatric cancer cell lines to identify multiple opportunities for drug repurposing: Primary screen for BT-37 cells (AID 1347094). Further: potency means the concentration at half of the fitted maximal effect. The gist of the method:
(§1)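 Following a 5-hour attachment period, cells at 500-1,000/well received compounds and were cultured for 48 hours. CellTiter-Glo was added and luminescence read to estimate viable, metabolically active cells.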

The nature of experiment [2]: qHTS of pediatric cancer cell lines to identify multiple opportunities for drug repurposing: Primary screen for NB-EBc1 cells (AID 1347095). Further: potency means the concentration at half of the fitted maximal effect. The procedure, abridged: as §1
(In general: qHTS replaces the single test concentration by a dilution series.)

Experiment [3] is described as follows: qHTS of pediatric cancer cell lines to identify multiple opportunities for drug repurposing: Primary screen for Saos-2 cells (AID 1347097). Further: nearly all actives have a fitted effect of over 40% in size. Further: potency means the concentration at half of the fitted maximal effect. The procedure, abridged: as §1
Experiment [4] in a line: qHTS of pediatric cancer cell lines to identify multiple opportunities for drug repurposing: Primary screen for NB1643 cells (AID 1347099). Further: nearly all actives have a fitted effect of over 50% in size. Further: potency means the concentration at half of the fitted maximal effect. The gist of the method: as §1
The nature of experiment [5]: qHTS of pediatric cancer cell lines to identify multiple opportunities for drug repurposing: Primary screen for LAN-5 cells (AID 1347100). Further: potency means the concentration at half of the fitted maximal effect. The procedure, abridged:
(§2)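 Cells (500-1,000/well) in growth media were settled 5 h at 37 degrees C, then given compounds for 48 h. Viability was read as CellTiter-Glo luminescence. Primary runs used MIPE at 11 points (0.78 nM-46 µM) and NPC at 8 points (0.59 nM-46 µM); follow-ups used 11 points.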

A short description of experiment [6]: qHTS of pediatric cancer cell lines to identify multiple opportunities for drug repurposing: Primary screen for Rh18 cells (AID 1347102). Further: nearly all actives have a fitted effect of over 65% in size. Further: potency means the concentration at half of the fitted maximal effect. The gist of the method: as §2
The nature of experiment [7]: qHTS of pediatric cancer cell lines to identify multiple opportunities for drug repurposing: Primary screen for OHS-50 cells (AID 1347103). Further: nearly all actives have a fitted effect of over 40% in size. Further: potency means the concentration at half of the fitted maximal effect. The procedure, abridged: (§3)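 Cells (500-1,000/well) rested 5 h, then received compounds for 48 h; metabolically active cells were measured by CellTiter-Glo luminescence. Final concentrations spanned up to 46 µM (MIPE, 11-point) or 0.59 nM-46 µM (NPC, 8-point) in primary screens, 11-point in follow-ups.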

Experiment [8] in a line: qHTS of pediatric cancer cell lines to identify multiple opportunities for drug repurposing: Primary screen for RD cells (AID 1347104). Further: nearly all actives have a fitted effect of over 55% in size. Further: potency means the concentration at half of the fitted maximal effect. The gist of the method:
as §1

The nature of experiment [9]: qHTS of pediatric cancer cell lines to identify multiple opportunities for drug repurposing: Primary screen for control Hh wild type fibroblast cells (AID 1347106).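 Further: series mostly up to about 46 µM; a drop in luminescence marks cytotoxicity and a rise apparent proliferation; nearly all actives have a fitted effect of over 55% in size.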 The gist of the method: as §2
Experiment [10] can be described thus: qHTS of pediatric cancer cell lines to identify multiple opportunities for drug repurposing: Primary screen for Rh30 cells (AID 1347107). Further: nearly all actives have a fitted effect of over 75% in size. Further: potency means the concentration at half of the fitted maximal effect. The gist of the method: as §2
The nature of experiment [11]: qHTS of pediatric cancer cell lines to identify multiple opportunities for drug repurposing: Primary screen for Rh41 cells (AID 1347108). Further: nearly all actives have a fitted effect of over 70% in size. Further: potency means the concentration at half of the fitted maximal effect. The procedure, abridged: as §1
A short description of experiment [12]: qHTS of pediatric cancer cell lines to identify multiple opportunities for drug repurposing: Primary screen for SK-N-SH cells (AID 1347098). Further: nearly all actives have a fitted effect of over 65% in size. Further: potency means the concentration at half of the fitted maximal effect. The gist of the method:
as §3

Experiment [13] can be described thus: qHTS of pediatric cancer cell lines to identify multiple opportunities for drug repurposing: Primary screen for MG 63 (6-TG R) cells (AID 1347105). Further: nearly all actives have a fitted effect of over 50% in size. Further: potency means the concentration at half of the fitted maximal effect. The gist of the method:
as §1

The nature of experiment [14]: qHTS of pediatric cancer cell lines to identify multiple opportunities for drug repurposing: Confirmatory screen for NB1643 cells (AID 1347109). Further: potency means the concentration at half of the fitted maximal effect; nearly all actives have a fitted effect of over 45% in size. The procedure, abridged:
as §2

Experiment [15] can be described thus: qHTS of pediatric cancer cell lines to identify multiple opportunities for drug repurposing: Confirmatory screen for A673 cells (AID 1347110).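 Further: potency means the concentration at half of the fitted maximal effect; cells exposed to compound for 48 h before the viability read; nearly all actives have a fitted effect of over 65% in size.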 The procedure, abridged:
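qHTS titration format: primary MIPE 0.78 nM-46 µM (11 pts), NPC 0.59 nM-46 µM; confirmation 11 pts. 48 h, CTG luminescence.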

A short description of experiment [16]: qHTS of pediatric cancer cell lines to identify multiple opportunities for drug repurposing: Confirmatory screen for BT-12 cells (AID 1347112). Further: nearly all actives have a fitted effect of over 55% in size. The gist of the method: as §2
Experiment [17] can be described thus: qHTS of pediatric cancer cell lines to identify multiple opportunities for drug repurposing: Primary screen for BT-12 cells (AID 1347101). Further: nearly all actives have a fitted effect of over 25% in size. Further: potency means the concentration at half of the fitted maximal effect. The gist of the method: as §3
Experiment [18] is described as follows: qHTS of pediatric cancer cell lines to identify multiple opportunities for drug repurposing: Primary screen for U-2 OS cells (AID 1347096). Further: nearly all actives have a fitted effect of over 50% in size. Further: potency means the concentration at half of the fitted maximal effect. The gist of the method:
as §2

The nature of experiment [19]: qHTS of pediatric cancer cell lines to identify multiple opportunities for drug repurposing: Confirmatory screen for SK-N-MC cells (AID 1347111).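 Further: potency means the concentration at half of the fitted maximal effect; cells exposed to compound for 48 h before the readout; nearly all actives have a fitted effect of over 70% in size.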 The procedure, abridged:
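Metabolically active cells were quantified by ATP-dependent luminescence (CellTiter-Glo, 15 min at room temperature) following 48 h treatment. Cells had been plated at 500-1,000 per well and settled for 5 h beforehand.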

A short description of experiment [20]: qHTS of pediatric cancer cell lines to identify multiple opportunities for drug repurposing: Confirmatory screen for LAN-5 cells (AID 1347113). Further: potency means the concentration at half of the fitted maximal effect; nearly all actives have a fitted effect of over 65% in size. The procedure, abridged:
as §2

Regarding `CN1CCCN(C(=O)c2cccc(-c3ccc(C=C4C(=O)Nc5ccc(Cl)cc54)o3)c2)CC1`, the Potency in experiment [1] is 6.85 µM (active); in [2], 3.32 µM (active); in experiment [3], 23.5 µM (active); in experiment [4], 5.9 µM (active); in [5], 2.09 µM (active); in [6], 7.43 µM (active). For the same molecule, the Potency in experiment [7] is 13.7 µM (active); in experiment [8], 33.2 µM (active); in [10] it was 18.7 µM (active); in experiment [11], 18.7 µM (active). Moreover, the Potency entry in [9] was “inactive”.

In the case of `CCNC(=O)Nc1ccc(-c2nc3c(c(N4CCOC[C@H]4C)n2)CCN(C2COC2)C3)cc1`, the Potency was 1.72 µM (active) in experiment [1]; 1.18 µM (active) in experiment [2]; 4.69 µM (active) in experiment [3]; 17.1 µM (active) in experiment [12]; 1.05 µM (active) in experiment [8]; 0.743 µM (active) in experiment [13]. The Potency in experiment [11] was 1.48 µM (active).

Take `O=C(Nc1nnc(-c2ccco2)o1)c1cc(-c2ccccc2)nc2ccccc12`: the Potency in [1] was 27.3 µM (active); in [2], 8.33 µM (active); in [12], 30.4 µM (active); in [4], 10.5 µM (active); in experiment [5], 20.9 µM (active); in experiment [13], 14.8 µM (active). In experiment [9], the Potency entry was “inactive”.

Take `COc1cc(C(C)C)c(Oc2cnc(NC(CO)CO)nc2N)cc1I`: the Potency result in [1], in experiment [5] and in experiment [9] was “inactive” in each case. The Potency in experiment [2] was 26.4 µM (active); in experiment [12], 1.08 µM (active); in [4] it was 2.96 µM (active).

Regarding `CN(CC(=O)N(Cc1ccc(C2CCCCC2)cc1)c1ccc(C(=O)O)c(O)c1)S(=O)(=O)c1c(F)c(F)c(F)c(F)c1F`, the Potency in experiment [1] was 17.2 µM (active); in [2], 26.4 µM (active); in experiment [3] it was 16.6 µM (active); in experiment [12], 21.5 µM (active); in experiment [4], 20.9 µM (active); in [7], 21.7 µM (active). Moreover, the figures for the Potency in experiment [11], in experiment [14] and in experiment [15] were 23.5 µM (active), 26.1 µM (active) and 13.1 µM (active), respectively. Moreover, the Potency entry in [9] and in experiment [16] was “inactive” each time.

As for `CC(C)[C@H](CO)Nc1nc(Nc2cccc(Cl)c2)c2ncn(C(C)C)c2n1`, the Potency in [1] is 21.7 µM (active); in [2] it was 18.7 µM (active); in [3] it was 9.35 µM (active); in [12], 21.5 µM (active); in [4], 2.96 µM (active); in [5], 11.8 µM (active). Also, the Potency is 21.7 µM (active) in experiment [17], 13.7 µM (active) in [7], 2.96 µM (active) in [13] and 11.8 µM (active) in experiment [11]. Further, the Potency result in [9] is “inactive”.

For `CCc1nc(-c2cccc(C)c2)c(-c2ccnc(NC(=O)c3ccccc3)c2)s1`, the Potency in experiment [1] was 27.3 µM (active); in experiment [2], 20.9 µM (active); in [3] it was 16.6 µM (active); in experiment [4], 18.7 µM (active). Further, the Potency result in experiment [12], in experiment [6] and in experiment [9] was “inactive” throughout.

On to `CCCNC(=O)[C@H]1O[C@H]1C(=O)N[C@H](C(=O)N1CCC[C@@H]1C(=O)OC)C(C)CC` (stereo not given in full), for which the Potency is 17.2 µM (active) in experiment [1]; 16.6 µM (active) in [2]; 2.96 µM (active) in experiment [3]; 9.35 µM (active) in [4]; 10.5 µM (active) in experiment [5]; 14.8 µM (active) in [6]. The Potency in experiment [7] was 17.2 µM (active); in experiment [11], 7.43 µM (active).

For `C=C(C)[C@@H]1CC[C@]2(C(=O)O)CC[C@]3(C)[C@H](CC[C@@H]4[C@@]5(C)CC[C@H](O)C(C)(C)[C@@H]5CC[C@]43C)[C@@H]12`, the Potency result in experiment [1], in experiment [18], in [4], in experiment [17], in experiment [8] and in experiment [13] was “inactive” throughout. For the same molecule, the Potency result in experiment [9] and in [11] was “inactive” throughout. The Potency in experiment [3] was 18.7 µM (active).

For the molecule `C[C@@H](NCc1cc2ccccc2[nH]1)c1cccc2ccccc12`, the Potency entry in experiment [1], in [18], in experiment [3], in [12], in experiment [4] and in experiment [5] was “inactive” each time. Also, the Potency entry in [17], in [6], in experiment [7], in experiment [8], in [13] and in experiment [9] was “inactive” in each case. Besides, the Potency entry in experiment [10] and in experiment [11] was “inactive” in each case.

Regarding `O=c1[nH]c(=O)n([C@H]2C[C@@H](O)[C@@H](CO)O2)cc1F`, the Potency in experiment [1] is 0.685 µM (active); in [18], 18.7 µM (active); in [3], 5.9 µM (active); in [4], 14.8 µM (active); in experiment [5], 1.32 µM (active); in experiment [17], 6.11 µM (active). Moreover, the figures for the Potency in experiment [8], in experiment [13] and in [11] were 16.6 µM (active), 18.7 µM (active) and 1.48 µM (active), respectively. Besides, the Potency result in [12] was “inactive”.

Consider `CC(=O)C1=C(O)C=C2Oc3c(C(C)=O)c(O)c(C)c(O)c3C2(C)C1=O` (stereo not given), for which the Potency in experiment [1] was 1.37 µM (active); in experiment [3] it was 1.48 µM (active); in experiment [17] it was 1.72 µM (active). Also, the Potency entry in experiment [18], in experiment [12], in experiment [6], in [13], in experiment [9] and in experiment [10] was “inactive” in each case. Also, the Potency result in experiment [11] is “inactive”.

Take `CC1(C)CC(O)CC(C)(C)N1[O]`: the Potency entry in experiment [1], in [18], in experiment [3], in experiment [4], in experiment [5] and in [6] was “inactive” throughout. The Potency result in experiment [8], in [13], in [9], in experiment [10] and in [11] was “inactive” in each case.

For the molecule `COc1cc2ncnc(Nc3cccc(Br)c3)c2cc1OC`, the Potency in [1] was 24.3 µM (active); in experiment [3] it was 29.6 µM (active); in [4], 7.43 µM (active); in experiment [7], 15.3 µM (active); in experiment [14] it was 18.5 µM (active); in experiment [15], 14.7 µM (active). The Potency in experiment [19] was 11.7 µM (active); in experiment [20], 16.5 µM (active). Besides, the Potency entry in experiment [9] and in [10] was “inactive” in each case.

`CC(=O)O[C@H]1C[C@@H]2CC[C@H]3[C@H]4C[C@H]([N+]5(C)CCCCC5)[C@@H](OC(C)=O)[C@@]4(C)CC[C@@H]3[C@@]2(C)C[C@H]1[N+]1(C)CCCCC1`: the Potency result in experiment [2], in [18], in [3], in experiment [12], in experiment [4] and in [5] was “inactive” each time. For the same molecule, the Potency entry in [17], in [6], in [7], in experiment [13], in experiment [9] and in [10] was “inactive” in each case. Also, the Potency result in experiment [11] was “inactive”.

`CC(N[C@H]1CCCC[C@H]1NC(=O)c1ccc(Cl)cc1)c1cccc2ccccc12` (stereo not given in full): the Potency is 1.53 µM (active) in experiment [1]; 0.0662 µM (active) in experiment [3]; 4.82 µM (active) in experiment [12]; 0.418 µM (active) in experiment [4]; 2.96 µM (active) in experiment [5]; 1.37 µM (active) in experiment [17]. In addition, the Potency is 6.11 µM (active) in experiment [7]; 2.64 µM (active) in experiment [8]; 20.8 µM (active) in experiment [14]; 16.5 µM (active) in experiment [15]; 2.61 µM (active) in experiment [19]; 14.7 µM (active) in experiment [20]. Further, the Potency entry in [18], in experiment [9] and in [10] was “inactive” in each case.
